Screens as filed in PubChem BioAssay.
AI-2 QS modul = modulators of Vibrio harveyi AI-2 quorum sensing system; activity change, % at 7.5 µM; Vibrio harveyi JMH597 AI-2 luminescence/OD600 ratio, 9 h; stronger effect = lower value; strain lacks LuxN and CqsS sensors; 0 = neutral-control median; 300,000 tested, 0.4% active; in the data active = activity change below about -75%, passing the limit was not always enough;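 also: luminescence divided by OD600 gain over 9 h not by final OD600 alone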
Mot1-301 SUMO = inhibitors of SUMOylation pathway: yeast Mot1-301 growth rescue; S. cerevisiae Mot1-301 growth rescue, ATP luminescence, 38.5C; percent above DMSO median, 100 means doubled; AID 2716; growth rescue, % at 18.8 µM; 320,000 tested, 1% active;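 active = every valid replicate shows activation above 250% relative to neutral control wells; inactive = the rest, any valid replicate at or below 250%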;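 also: OY570 slx delta 5 strain wells were the positive control but not used for scaling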
HIF act = HIF pathway transcriptional activation; U2OS HRE-luciferase reporter, luminescence; normalized: DMSO 0%, desferrioxamine 100%; activation, % at 7.5 µM (by protocol); 300,000 tested, 0.32% active; AID 1910;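 active = mean activation of at least 10% of the iron chelator positive control signal, with at least half of replicates also reaching 10%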
ALR inh = inhibitors of human sulfhydryl oxidase ALR; P55789; 290,000 tested, 3.8% active; purified ALR, DTT oxidation, H2O2 HRP-luminol luminescence; inhibition, % (concentration not given with the values); AID 485317;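 active = mean replicate inhibition above about 79%, with every replicate also reaching it, limit read from the data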
Target sequence (P55789 whole entry, looked up): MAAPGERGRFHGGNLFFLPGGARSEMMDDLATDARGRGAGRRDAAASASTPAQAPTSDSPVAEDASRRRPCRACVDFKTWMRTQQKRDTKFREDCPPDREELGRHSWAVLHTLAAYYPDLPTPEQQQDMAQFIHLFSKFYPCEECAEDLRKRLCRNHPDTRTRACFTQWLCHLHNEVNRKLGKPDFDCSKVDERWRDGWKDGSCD
Starred values were filed as active, the others as inactive. In the library only some 4.8% were active in any assay of this set; here they are far more common.

Screening CN(C)C(=S)Nc1ccc(N2CCOCC2)cc1 returned AI-2 QS modul 73, Mot1-301 SUMO -2, HIF act 2 and ALR inh 99*.
For O=c1[nH]c(=S)[nH]c2c1CN(Cc1ccc(F)cc1)CC2 the results were AI-2 QS modul -3, Mot1-301 SUMO 92 and HIF act 0.
For CC(=O)N1CCN(S(=O)(=O)c2cccc(C(=O)Nc3cc(C(F)(F)F)ccc3N3CCOCC3)c2)CC1 the results were AI-2 QS modul 4, Mot1-301 SUMO 80, HIF act 0 and ALR inh -2.
CN(C)c1ccc(CNC(=O)CCNS(=O)(=O)c2cc(Br)cnc2N)cc1 was read as AI-2 QS modul 5, Mot1-301 SUMO 0, HIF act 1 and ALR inh 9.
For CSCCC(NC(=O)COc1ccccc1)C(=O)N(C)Cc1cccc(F)c1 (configuration not stated) the results were Mot1-301 SUMO -9 and ALR inh -1.
Screening Oc1c(Cl)cc(Cl)cc1CNc1ccccn1 returned AI-2 QS modul 9 and HIF act 0.
`O=C(NNS(=O)(=O)c1ccc2ccccc2c1)C1CCN(Cc2ccccc2)CC1` gave AI-2 QS modul 9, Mot1-301 SUMO -6, HIF act -1 and ALR inh 16.
`O=C(NCCc1cccnc1)c1cc(COc2ccc(F)cc2F)on1` gave AI-2 QS modul -76*, Mot1-301 SUMO 18, HIF act 0 and ALR inh 1.
Screening CN(C)c1ccc(NC(=O)CC2NCCNC2=O)cc1 (configuration not stated) returned AI-2 QS modul 35, HIF act 0 and ALR inh 99*.
Cn1cc(Cl)c(-c2n[nH]c(=S)n2-c2ccc(F)cc2)n1 was read as AI-2 QS modul 11, Mot1-301 SUMO 1, HIF act 0 and ALR inh 88*.
`CCN(Cc1ccccc1)c1ccc(/C=N/NC(=S)NC(C)C)cc1` gave AI-2 QS modul 5, Mot1-301 SUMO -8, HIF act 1 and ALR inh 8.
For CCC(C)NC(=O)c1ccc(CSCc2ccccc2Cl)o1 (configuration not stated) the results were AI-2 QS modul 4, Mot1-301 SUMO 0, HIF act 1 and ALR inh 36.
O=C(CC1CCCC1)N1CCCC(Nc2ccc(F)cc2)C1 (configuration not stated) was read as AI-2 QS modul 5, Mot1-301 SUMO 20, HIF act 0 and ALR inh 99*.
COc1cc(C2Nc3cc(C)c(C)cc3NC3=C2C(=O)CC(C)(C)C3)ccc1OC(C)=O (configuration not stated) was read as Mot1-301 SUMO -12, HIF act -2 and ALR inh 80*.
`c1ccc(CSc2ccc(-c3ccccn3)nn2)cc1` gave AI-2 QS modul -54, Mot1-301 SUMO 122, HIF act 10* and ALR inh -6.
For CCOC(=O)c1c(C)[nH]c(C2=NNC(=NC3CC3)SC2)c1C the results were AI-2 QS modul 0, Mot1-301 SUMO 9, HIF act 2 and ALR inh 98*.
For CC1CCCCN1C(=O)N[C@@H](Cc1ccccc1)C(=O)O (some centres not stated) the results were AI-2 QS modul 17, Mot1-301 SUMO 24, HIF act 0 and ALR inh -3.
Screening Cc1ccccc1NC(=O)/C(=C/c1ccco1)c1ccccc1 returned AI-2 QS modul 2, Mot1-301 SUMO -16, HIF act 0 and ALR inh 83*.
`COc1ccc(-c2cc(C(=O)O)[nH]n2)cc1OC` gave AI-2 QS modul -5, Mot1-301 SUMO 10, HIF act 0 and ALR inh 12.
For Cc1nnc(-c2ccccc2)nc1N(C)C the results were AI-2 QS modul 25, Mot1-301 SUMO 8, HIF act 701* and ALR inh -18.
For O=S(=O)(N/N=C\c1ccc2c(c1)OCO2)c1ccc(F)cc1 the results were AI-2 QS modul 19, Mot1-301 SUMO 19, HIF act 0 and ALR inh 86*.
`CC(=O)C1=C(C)NC(SCc2ccc(C#N)cc2)=C(C#N)C1c1ccco1` (configuration not stated) gave Mot1-301 SUMO 2 and ALR inh 33.
Screening CCC(=O)NNC(=S)NC(=O)c1ccc(C)cc1 returned AI-2 QS modul -21, Mot1-301 SUMO 59, HIF act 0 and ALR inh 99*.
O=c1/c(=C/c2ccc([N+](=O)[O-])cc2)sc2n1CCCN=2 was read as AI-2 QS modul 7, Mot1-301 SUMO 11, HIF act 2 and ALR inh -3.
